Our source for the growth values is PubChem BioAssay (NCI).

Common to all, as to assay: NCI-60 one-dose screen, 48 h (100 = growth as untreated, 0 = no growth, -100 = all killed)
What all share (conditions): 10 µM unless noted

Test [1] relates to DU-145 prostate.
Test [2] relates to K-562 leukemia.
Test [3] deals with MALME-3M melanoma.
The test system of test [4] is MDA-MB-231 breast.
Test [5] relates to RXF 393 renal.
Test [6] has as its system SF-268 CNS.
In test [7] the test system is SF-295 CNS.
The subject of test [8] is SF-539 CNS.
Test [9] relates to M14 melanoma.

Molecules are shown by their SMILES. About 83,000 compounds went through this panel and 20% of them were active in at least one assay; those are over-represented in the sample as a whole.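 The test compound was applied at a single concentration to cells in 96-well plates for 48 hours, and percent growth was recorded.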 Unmarked numbers belong to inactive results. Calls of active or inactive are those of the source. The calls were made as follows: active = growth percent below 10; inactive = the rest.

For `Cn1c2ccccc2c2c3c(c4c5cccnc5[nH]c4c21)C(=O)N(O)C3=O`, the growth in [1] is 26.5%; in test [2] it was 29.8%; in test [3], 58.2%; in [4], 68.8%; in test [5] it was 59.5%; in [6], 38.2%. Moreover, the growth in test [7] was 37.6%; in [8], 16.6%; in [9] it was 20.5%.
With `CCCCCCCC(=O)SCC/C=C/[C@@H]1CC(=O)NCc2cccc(n2)CN(Cc2ccc3ccccc3c2)CC(=O)N[C@@H](C(C)C)C(=O)O1`, the growth in [1] is 51.4%; in test [2], 13.8%; in test [3], 8.13% (active); in test [4] it was 27.3%; in test [5], 20.3%; in test [6], 61.1%. The results for the growth in [7], in test [8] and in test [9] were 9.4% (active), 59.1% and 28.4%, respectively.
Take `O=S(=O)(NCCNc1cc(-c2cn(-c3ccccc3)nc2-c2cccc(O)c2)ccn1)c1ccc(F)cc1`: the growth was 55.3% in [1]; 1.3% (active) in test [2]; 14.5% in [3]; -9.05% (active) in test [4]; 35% in test [5]; 40.4% in [6]. The growth in [7] was 10.4%; in [8], 44.4%; in [9] it was 14.2%.
In the case of `COC(=O)[C@]12CC[C@@H](C)[C@H](C)[C@@H]1C1=CC[C@@H]3[C@@]4(C)C[C@@H](OC(C)=O)[C@H](OC(C)=O)[C@@](C)(COC(C)=O)[C@@H]4[C@H](O)C[C@@]3(C)[C@]1(C)CC2`, the growth in test [1] is 20.3%; in test [2], 8.42% (active); in [3], 5.25% (active); in test [4], 18.1%; in test [5], -22.1% (active); in [6], 23.4%. The growth in test [7] was 7.96% (active); in [8], 15.4%; in [9], 14.2%.
Regarding `COC(=O)[C@]12CC[C@@H](C)[C@H](C)[C@@H]1C1=CC[C@@H]3[C@@]4(C)C[C@@H](OC(C)=O)[C@H](O)[C@@](C)(COC(C)=O)[C@@H]4[C@H](O)C[C@@]3(C)[C@]1(C)CC2`, the growth in [1] was -91.9% (active); in test [2], -10.7% (active); in test [3], -70.5% (active); in test [4], -68% (active); in [5] it was -79.2% (active); in test [6], -71.9% (active). Besides, the growth in test [7] was -91.8% (active); in test [8], -85.1% (active); in test [9], -73.3% (active).
`O=C1CNCCN1`: the growth was 107% in [1]; 101% in test [2]; 104% in test [3]; 97.9% in [4]; 98.5% in test [5]; 107% in test [6]. Also, the results for the growth in [7], in test [8] and in [9] were 97.4%, 95.8% and 105%, respectively.
As for `Nc1c(C(=O)Nc2cccc3ccccc23)sc2nc3c(cc12)CCCC3`, the growth was 19.3% in [1]; 9.59% (active) in test [2]; 78% in [3]; 33.2% in test [4]; 27.4% in test [5]; 50.1% in test [6]. For the same compound, the growth in test [7] was 14.6%; in [8], 8.91% (active); in test [9], 7.77% (active).
Take `COC(=O)[C@]12CC[C@@H](C)[C@H](C)[C@@H]1C1=CC[C@@H]3[C@@]4(C)C(c5ncon5)=C[C@@](C)(CO)C4=CC[C@@]3(C)[C@]1(C)CC2`: the growth is -71.5% (active) in test [1]; -21.2% (active) in test [2]; -73.6% (active) in test [3]; -49.3% (active) in test [4]; -73.2% (active) in test [5]; -7.68% (active) in [6]. The values for the growth in test [7], in test [8] and in [9] were -46.8% (active), -86.2% (active) and -58.5% (active), respectively.
On to `Cn1cnc2c1c(=O)n(CCC(=O)Nc1ccc(F)cc1)c(=O)n2C`, for which the growth in test [1] was 103%; in test [2], 108%; in test [3], 97.1%; in test [4], 101%; in [5], 116%; in [6], 105%. Besides, the values for the growth in [7], in test [8] and in [9] were 102%, 101% and 101%, respectively.
For `COc1ccc(-c2cc(-c3c(C)oc4cc5occc5c(OC)c4c3=O)nc(N)c2C#N)cc1OC`, the growth in test [1] was 81.9%; in [2], 32%; in test [3], 86.4%; in [4], 64.4%; in test [5], 61.6%; in test [6], 65.1%. Besides, the figures for the growth in test [7], in test [8] and in test [9] were 52.1%, 64.2% and 72.2%, respectively.
On to `N#Cc1cnc2cc(OC[C@@H](O)CO)c(NC(=O)C3CCCC3)cc2c1Nc1ccc(OCc2cccc(F)c2)c(Cl)c1`, for which the growth was -90.8% (active) in [1]; 0.239% (active) in [2]; -48.8% (active) in test [3]; -58.5% (active) in test [4]; -62.6% (active) in test [5]; 23.1% in test [6]. The growth in test [7] was 1.06% (active); in test [8], -32.5% (active); in test [9], -53% (active).
In the case of `COc1cccc(-c2nn(-c3ccccc3)cc2-c2ccnc(NCCCNS(=O)(=O)c3ccc(C(F)(F)F)cc3)c2)c1`, the growth was 59.6% in [1]; 8.17% (active) in [2]; 25.8% in [3]; 6.9% (active) in test [4]; -7.54% (active) in test [5]; 43.9% in [6]. The growth in [7] is 14.5%; in [8] it was 46.4%; in [9], 22.1%.
Take `Fc1ccc(Nc2nc(Nc3ccc(-c4nc5ccccc5[nH]4)cc3)nc(N3CCCC3)n2)cc1`: the growth is 93.3% in test [1]; -38.8% (active) in test [2]; 85.7% in test [3]; 61.6% in test [4]; 77.8% in test [5]; 91.2% in [6]. Besides, the growth is 90.9% in test [7], 81.6% in test [8] and -58.3% (active) in test [9].
Turning to `C[C@]12CC[C@@H]3c4ccc(O)cc4CC[C@H]3[C@@H]1C[C@H](O)[C@@H]2O`, the growth in [1] was 94.9%; in test [2] it was 118%; in test [3] it was 95.8%; in test [4] it was 94.4%; in test [5] it was 86.9%; in test [6], 89.8%. Besides, the growth in test [7] was 92.5%; in [8] it was 92.1%; in [9] it was 90.9%.
